Source: PubChem BioAssay (National Center for Advancing Translational Sciences (NCATS))
VACV Venus inh = qHTS for Stage-Specific Inhibitors of Vaccinia Orthopoxvirus: Venus Reporter Primary qHTS; Vaccinia virus Venus reporter expression, fluorescence; Potency, µM (top dose mostly 36.5 µM), for the others: at the highest dose activity change, negative = inhibition, usual class: inhibitors; 330,000 tested, 0.46% active; AID 720580, 2013; calls by dose curve; tested in A549 cells; also: nearly all actives have a fitted effect of over 30% in size
Lassa entry inh = qHTS for Inhibitors of binding or entry into cells for Lassa Virus; Lassa virus pseudotype entry inhibition, cell reporter; 300,000 tested, 1.2% active; AID 540256, 2011; Potency, µM (titrated, usually from 37.9 µM), inactives show top-dose activity change, negative = inhibition, actives largely listed as inhibitors; calls by dose curve; tested in HEK293 cells; also: nearly all actives have a fitted effect of over 50% in size
Vaccinia mCherry = qHTS for Stage-Specific Inhibitors of Vaccinia Orthopoxvirus: mCherry Reporter Primary qHTS; AID 720579, 2013; Vaccinia virus mCherry reporter infection, fluorescence; 310,000 tested, 0.63% active; Potency, µM (doses to about 36.5 µM), without a hit: at the top dose activity change, negative = inhibition, hits mostly inhibitors; calls by dose curve; tested in A549 cells; also: nearly all actives have a fitted effect of over 35% in size
MARV entry inh = qHTS for inhibitors of binding or entry into cells for Marburg Virus; AID 540276, 2011; 300,000 tested, 1.8% active; Marburg virus pseudotyped entry inhibition, cell reporter; Potency, µM (doses to about 37.8 µM), without a hit: at the top dose activity change, negative = inhibition, most hits filed as inhibitors; calls by dose curve; tested in HEK293 cells
Active calls of the source: *; i = inactive; ? = inconclusive; nt = not tested or not shown; [ ] = remark or other dose. A selection: hits, their analogues and other compounds. The true share with any hit is near 2.5%. % is scaled to controls: 0 for no effect and ±100 for the full control effect; potency is read from the fitted curve at half-maximal effect.

SMILES	VACV Venus inh	Lassa entry inh	Vaccinia mCherry	MARV entry inh
O=C(NC1CCCC1)C(c1ccncc1)N(Cc1ccco1)C(=O)c1ccc(-c2ccccc2)[nH]1 (stereo not drawn)	-27%	nt	?	10µM*
O=C(N/N=C/c1ccc([N+](=O)[O-])o1)c1ccc(O)cc1	?	?	13µM*	?
NC(=S)NN=C1CCCCCCCCC1	?	-1%	20µM*	-12%
COc1c(Cl)cnn(-c2ccccc2)c1=O	-12%	?	i	?
O=C(/C=C/c1ccccc1Cl)c1ccc[nH]1	?	0%	13µM*	?
O=C(C[n+]1ccccc1Cl)c1cccc([N+](=O)[O-])c1	-18%	nt	-14%	nt
COC(=O)c1c(C)nn(-c2ccc(F)c(Cl)c2)c1-c1cc(C)on1	-12%	?	-2%	4.5µM*
Cc1ccc(NS(=O)(=O)c2ccc(N3CCN(c4ccc(O)cc4)CC3)c([N+](=O)[O-])c2)c(C)c1	-24%	-63%	-25%	2.8µM*
CCOC(=O)c1cc2c(ccn2C)n1Cc1cc(C)ccc1C	nt	1%	nt	-18%
Cc1nn(Cc2ccc(Cl)c(Cl)c2)c(C)c1NC(=O)c1cc(CC(C)C)on1	?	nt	11µM*	nt
COc1ccc(C(=O)c2ccc(N(C)C)cc2)c(OC)c1	nt	-28%	nt	?
Cc1nc2nc(C)n(CCN3CCOCC3)c(=O)c2c(-c2cccc([N+](=O)[O-])c2)c1C(=O)CCCCCCCCCCN1CCC(c2ccccc2)(c2ccccc2)CC1	10µM*	?	?	0.5µM*
COc1ccc(C(=O)C=Cc2ccc3c(c2)OCO3)cc1OC	-18%	nt	-3%	nt
OCc1ccc(-c2nn(Cc3ccccc3)c3ccccc23)o1	-23%	2.9µM*	-25%	2.6µM*
COc1ccccc1C(=O)N1CCOc2ccc(CN3CCN(Cc4ccccn4)CC3)cc2C1	3%	nt	-11%	nt
Cc1ccccc1Oc1cc(-n2ncc(Cl)c(Cl)c2=O)ncn1	10µM*	?	?	?
Oc1ccccc1C=NNc1nc2ccccc2s1	-29%	?	?	?
COc1cccc(/C=N/NC(=O)c2ccc(=O)n(C)c2)c1O	2%	?	-5%	?
C/C(=N/NS(=O)(=O)c1ccc(C)cc1C)c1c[nH]c2ccccc12	-24%	?	5µM*	?
COc1cc(OC)c2c(-c3cccc(-c4cccc(C)c4)c3)cc(=O)oc2c1	?	nt	i	nt
COCCN=c1scc(-c2ccc3c(c2)NC(=O)CO3)n1/N=C(\C)c1ccc(O)cc1	9%	?	-12%	?
Cc1ccc(S(=O)(=O)N2CCCCC2)cc1NC(=O)c1ccc2c(=O)n3c(nc2c1)CCCCC3	nt	16µM*	nt	?
CC(C)NCC(O)Cn1c2c(c3ccccc31)CCc1c-2cnn1-c1ccccc1 (stereo not drawn)	11µM*	7.1µM*	nt	?
CSC1=C(C#N)[C@H](c2ccc(C)s2)CC(=O)N1	nt	nt	nt	0%
CC[n+]1ccnc2ccccc21	13µM*	nt	18µM*	nt
SMILES	VACV Venus inh	Lassa entry inh	Vaccinia mCherry	MARV entry inh
CCN1C(=O)NC(c2cccs2)C(C(=O)OC)=C1C (stereo not drawn)	nt	nt	nt	1%[14.2 µM]
COCCNC(=O)c1c[nH]c2ccc(S(=O)(=O)N3CCc4ccccc43)cc2c1=O	5.6µM*	?	?	?
O=C(CSc1n[nH]c(-c2ccccn2)n1)Nc1ccccc1F	?	nt	28µM*	?
COc1ccccc1/C=C/C1(C(=O)NC2CCCC2)CC(=O)N1c1ccc(C)cc1 (stereo not drawn)	nt	-28%	nt	?
CCCCCCC(C)(C)c1ccc([C@@H]2C[C@H](O)CC[C@@H]2CCCO)c(O)c1	nt	nt	nt	13µM*
O=C(CCN1CCN(CCO)CC1)N1c2ccccc2Sc2ccc(C(F)(F)F)cc21	-14%	nt	-8%	-6%
CN(C)c1ccc2ccc3cccc4ccc1c2c34	10%	nt	i	nt
CC(C)(C)c1cc(CCC(=O)NCC2CCCO2)cc(C(C)(C)C)c1O (stereo not drawn)	-20%	30%[46.1 µM]	4µM*	8%[46.1 µM]
COC(=O)c1cc(CNC(=O)c2ccc(N(C)C)cc2)cc(NC(=O)c2ccccc2Cl)c1	0%	nt	-3%	nt
COc1ccc2[nH]c(C)cc2c1	-7%	nt	-12%	nt
C[C@H](NC(=O)c1ncn2c1c(=O)[nH]c1ccc(Br)cc12)c1ccccc1	13µM*	nt	?	nt
CC(C)(C)NC(=O)C(c1ccc(O)cc1)N(C(=O)CCC(=O)Nc1nccs1)c1ccccc1F (stereo not drawn)	-4%	10%	-8%	?
O=C(N/N=C1\C[C@@H](O)[C@@H](O)[C@@H]2[C@@H]3C(=O)N(C4CCCCC4)C(=O)[C@@H]3CC[C@@H]12)OCc1ccccc1	nt	nt	nt	-13%[14.2 µM]
C[C@@H]1CC[C@H]2C(=O)N(Cc3cccc([N+](=O)[O-])c3)C[C@@H](O)CN2[C@@H]1c1ccc(Br)cc1	nt	nt	nt	-13%[14.2 µM]
CN(C)CCOC1c2ccccc2CCc2ccc3ccccc3c21 (stereo not drawn)	-19%	?	?	5µM*
CCN1CCN(Cc2ccc(NC(=O)c3cc(NC(=O)c4cnnc5ccccc45)cc(OC)c3)cc2C(F)(F)F)CC1	10µM*	nt	?	nt
CCN(CC)CCN1c2ccccc2Sc2ccccc21	-24%	?	-15%	?
Cc1cc(Nc2sc(C(=O)c3ccc(F)cc3)c(N)c2C(=O)Nc2ccc(F)cc2)ccc1Cl	?	?	5µM*	nt
CCCCn1nnc(NC(=S)NC(=O)c2cccs2)n1	2.2µM*	20%	?	?
Cc1cc2c(cc1C)C(c1cccc([N+](=O)[O-])c1)CC(=O)N2 (stereo not drawn)	1µM*	?	0.35µM*	4.5µM*
C=CC(=O)Nc1cccc(Oc2cc(Cl)nc3[nH]ccc23)c1	1.6µM*	nt	?	nt
CC(Sc1nnc2c(n1)[nH]c1ccccc12)C(=O)N(C)C1CCCCC1 (stereo not drawn)	3%	?	-15%	?
COCC(=O)Nc1cc(C(=O)NC2Cc3ccccc3C2)cc2nc(-c3cccnc3)n(C)c12	7%	nt	-13%	nt
Cc1cc(C)c2nc(NNC(=O)c3ccc(S(=O)(=O)N4CC(C)CC(C)C4)cc3)sc2c1 (stereo not drawn)	?	?	?	15µM*
CC(C)(C)c1ccc(C(=O)NC(=S)Nc2nc3c(s2)CCCC3)cc1	-21%	?	-7%	1.3µM*
Cc1ccnc(NC(c2cccnc2)c2ccc3cccnc3c2O)c1 (stereo not drawn)	?	?	?	8.9µM*
